Reference: PubChem BioAssay (EPA / NIEHS)
Activity calls are given as the source filed them. How the source made its calls: active means hit-call score of the fitted dose curve at least 0.9, where 1 is the maximum; inactive means score below 0.9.

Tests used:
[1] = biological target: Transcription factor E2F1 (Homo sapiens) (UniProt Q01094); assay: ATG_E2F_CIS: Attagene CIS-FACTORIAL HepG2 Assay for human E2F Transcription Factor 1 (AID 2282935); settings: HepG2 Attagene cis-reporter, E2F reporter RNA transcripts; actives raise or lower the signal
Summary of the method: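 Total RNA from 24 h-treated, reporter-transfected HepG2 cells undergoes DNase I treatment, oligo(dT) reverse transcription, PCR and 6-FAM primer extension before capillary electrophoresis.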

[2] = ATG_E_Box_CIS: Attagene CIS-FACTORIAL HepG2 Assay for human Enhancer Box (E-box) (AID 2282936); settings: HepG2 E-box cis-reporter transcription, actives raise or lower the signal
Summary of the method: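 DMSO served as negative control and baseline for bidirectional fitting. Human hepatoma HepG2 cells, transiently transfected with cis-reporter constructs, were dosed 24 h; reporter mRNA read by RT-PCR and capillary electrophoresis.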

[3] = ATG_M_61_CIS: Attagene CIS-FACTORIAL HepG2 Assay for M61 Transcription Factor (Internal Marker) (AID 2282937); settings: HepG2 Attagene CIS-FACTORIAL M61 internal marker reporter; actives raise or lower the signal
Summary of the method: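 Endogenous transcription factor activity in HepG2 is read through transiently transfected cis-element reporter units. After 24 h dosing, RNA undergoes reverse transcription, PCR and primer extension with 6-FAM before capillary electrophoresis; DMSO-referenced bidirectional fit.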

[4] = ATG_EGR_CIS: Attagene CIS-FACTORIAL HepG2 Assay for human Early Growth Response 1 (EGR1) (AID 2282938); settings: HepG2 Attagene CIS-FACTORIAL EGR reporter mRNA; actives raise or lower the signal
Summary of the method: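 Activity is taken as induction or loss of reporter mRNA versus DMSO, fitted bidirectionally. Transcripts from cis-regulated reporter units in transiently transfected HepG2 were measured after 24 h by RT-PCR with capillary electrophoresis.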

[5] = ATG_M_19_CIS: Attagene CIS-FACTORIAL HepG2 Assay for M19 Transcription Factor (Internal Marker) (AID 2282939); settings: HepG2 Attagene CIS-FACTORIAL M19 internal marker reporter; actives raise or lower the signal
Summary of the method: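 Background-control endpoint from a multiplexed HepG2 reporter panel. Cells carrying cis-regulated reporter constructs are treated 24 h, then reporter transcripts are amplified, fluorescently labelled and sized by capillary electrophoresis. DMSO defines baseline.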

[6] = ATG_ERE_CIS: Attagene CIS-FACTORIAL HepG2 Assay for Estrogen Response Element (ERE) (AID 2282940); settings: HepG2 ERE cis-reporter, Attagene RNA transcript; actives raise or lower the signal
Summary of the method: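 Cells used were human hepatoma HepG2, transfected with multiple reporter transcription units under cis-regulatory promoters. Reporter mRNA, read 24 h post-dosing via fluorescent RT-PCR products on capillary electrophoresis, was fitted bidirectionally relative to DMSO.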

[7] = ATG_Ets_CIS: Attagene CIS-FACTORIAL HepG2 Assay for human Erythroblast Transformation Specific (ETS) (AID 2282941); settings: HepG2 ETS cis-reporter transcription, actives raise or lower the signal
Summary of the method: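 HepG2 cells transfected with multiple cis-regulated reporter units measuring endogenous ETS-driven transcription, 24 h after dosing. Reporter mRNA quantified by RT-PCR with capillary electrophoresis; bidirectional fit relative to DMSO.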

[8] = biological target: Hepatocyte nuclear factor 3-beta (Homo sapiens) (UniProt Q9Y261); assay: ATG_FoxA2_CIS: Attagene CIS-FACTORIAL HepG2 Assay for human Forkhead box A2 (FOXA2) (AID 2282942); settings: HepG2 cis-reporter transcription factor activity, 24 h; actives raise or lower the signal
Summary of the method: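 Reporter transcript induction is measured by fluorescence after capillary electrophoresis of RT-PCR products from HepG2 cells exposed 24 h. Cis-regulated reporter units report endogenous factor activity; curves fitted both directions against DMSO.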

[9] = ATG_FoxO_CIS: Attagene CIS-FACTORIAL HepG2 Assay for human Forkhead box O (FoxO) (AID 2282943); settings: HepG2 Attagene cis-reporter, FoxO element, mRNA; actives raise or lower the signal
Summary of the method: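 Human hepatoma HepG2 cells carry transiently introduced reporter transcription units controlled by cis promoter elements. Chemical treatment lasted 24 h, and mRNA signal was compared with DMSO.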

[10] = ATG_GATA_CIS: Attagene CIS-FACTORIAL HepG2 Assay for human GATA Binding Protein (AID 2282944); settings: HepG2 GATA cis-element reporter, Attagene multiplex mRNA; actives raise or lower the signal
Summary of the method: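 Endogenous transcription factor activity was captured through cis-promoter-driven reporters in transfected HepG2 cells. After 24 h exposure, reporter transcripts were quantified by RT-PCR with fluorescent capillary electrophoresis, and responses fitted both directions against DMSO.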

[11] = ATG_GLI_CIS: Attagene CIS-FACTORIAL HepG2 Assay for human Zinc Finger Protein GLI1 (AID 2282945); settings: HepG2, Attagene cis-factorial reporter mRNA, GLI element; actives raise or lower the signal
Summary of the method: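 Bidirectional curve fits relative to DMSO, using reporter mRNA levels from RT-PCR plus capillary electrophoresis. Cells were HepG2 transiently carrying cis-regulated reporter constructs, harvested 24 h after dosing.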

[12] = ATG_GRE_CIS: Attagene CIS-FACTORIAL HepG2 Assay for human Glucocorticoid Response Elements (GRE) (AID 2282947); settings: HepG2 GRE cis-reporter, Attagene multiplex mRNA; actives raise or lower the signal
Summary of the method: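 Assay uses human hepatoma HepG2 cells transfected with cis-promoter reporter units, exposed 24 h. mRNA from reporters detected by RT-PCR plus capillary electrophoresis; DMSO serves as negative control and baseline.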

[13] = ATG_ISRE_CIS: Attagene CIS-FACTORIAL HepG2 Assay for human Interferon Regulatory Factor 1 (IRF1) binding to an Interferon-Stimulated Response Element (ISRE) (AID 2282948); settings: HepG2 ISRE cis-reporter (Attagene), mRNA transcription readout; actives raise or lower the signal
Summary of the method: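 Transiently transfected HepG2 cells carrying cis-element reporter units, dosed 24 hours. Reporter mRNA quantified by RT-PCR, fluorescent primer extension, HpaI digestion and capillary electrophoresis. Bidirectional fitting relative to DMSO.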

[14] = ATG_M_32_CIS: Attagene CIS-FACTORIAL HepG2 Assay for M32 Transcription Factor (Internal Marker) (AID 2282949); settings: HepG2 Attagene cis-factorial M32 reporter, mRNA; actives raise or lower the signal;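 further: background control marker of the multiplexed CIS panel rather than a real target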
Summary of the method: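 Internal background marker read-out: RT-PCR/capillary electrophoresis fluorescence of reporter transcripts from transiently transfected HepG2 cells after 24 h chemical exposure. Activity fitted bidirectionally relative to DMSO negative control.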

[15] = ATG_M_06_CIS: Attagene CIS-FACTORIAL HepG2 Assay for M06 Transcription Factor (Internal Marker) (AID 2282950); settings: HepG2 Attagene CIS-FACTORIAL M06 internal marker reporter; actives raise or lower the signal
Summary of the method: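 Steps: transfect HepG2 with multiplexed cis-element reporter constructs; dose chemical 24 h; extract RNA with DNase treatment; reverse-transcribe, PCR-amplify, 6-FAM label, HpaI digest; separate fragments by capillary electrophoresis. Activity fitted both directions versus DMSO.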

[16] = biological target: Hypoxia-inducible factor 1-alpha (Homo sapiens) (UniProt Q16665); assay: ATG_HIF1a_CIS: Attagene CIS-FACTORIAL HepG2 Assay for human Hypoxia Inducible Factor 1 (HIF1A) (AID 2282951); settings: HepG2 Attagene cis-factorial HIF1a reporter transcription; actives raise or lower the signal
Summary of the method: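 Fluorescence intensity of capillary-separated, 6-FAM-labelled reporter amplicons gives mRNA induction in HepG2 cells carrying transfected cis-promoter reporter units; cells exposed 24 h, responses fitted up or down from DMSO.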

[17] = biological target: Hepatocyte nuclear factor 6 (Homo sapiens) (UniProt Q9UBC0); assay: ATG_HNF6_CIS: Attagene CIS-FACTORIAL HepG2 Assay for human Hepatocyte Nuclear Factor 6 (HNF6) (AID 2282952); settings: HepG2 Attagene cis-factorial HNF6 reporter transcription; actives raise or lower the signal
Summary of the method: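 HepG2 cells transiently transfected with cis-element-driven multiple reporter transcription units, dosed 24 h; reporter mRNA quantified by RT-PCR, FAM primer extension, HpaI digestion and capillary electrophoresis; bidirectional fit versus DMSO baseline.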

[18] = biological target: Heat shock factor protein 1 (Homo sapiens) (UniProt Q00613); assay: ATG_HSE_CIS: Attagene CIS-FACTORIAL HepG2 Assay for human Heat Shock Transcription Factor 1 (HSE) (AID 2282953); settings: HepG2 HSE cis-reporter, Attagene RNA transcription; actives raise or lower the signal
Summary of the method: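 Cells were transfected with cis-element-driven reporter constructs, dosed for 24 h, then total RNA was reverse-transcribed and reporter cDNA amplified, FAM-labelled and digested with HpaI. Fragments were resolved by capillary electrophoresis; gain or loss was fitted against DMSO.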

[19] = ATG_MRE_CIS: Attagene CIS-FACTORIAL HepG2 Assay for human Metal Responsive Element (MRE) (AID 2282954); settings: HepG2 MRE cis-reporter transcription, Attagene multiplex; actives raise or lower the signal
Summary of the method: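 After a 24 h chemical exposure, transiently transfected HepG2 cells yield RNA whose reporter sequences are amplified, FAM-labelled and sized by capillary electrophoresis. Curves are fitted bidirectionally relative to DMSO.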

[20] = biological target: Bile acid receptor (Homo sapiens) (UniProt Q96RI1); assay: ATG_IR1_CIS: Attagene CIS-FACTORIAL HepG2 Assay for human Nuclear Receptor Subfamily 1 Group H Member 4 (NR1H4), IR1 submotif (AID 2282946); settings: IR1 reporter transcription, actives raise or lower the signal
Summary of the method: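 Cells (human HepG2) carry transiently transfected cis-promoter reporter transcription units. Compounds are incubated 24 h, total RNA is reverse-transcribed and amplified, and labelled fragments are resolved by capillary electrophoresis. Curves use DMSO as baseline.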

Measured: AC50

Sequence of Hepatocyte nuclear factor 6 (Homo sapiens) (Q9UBC0 whole entry, looked up): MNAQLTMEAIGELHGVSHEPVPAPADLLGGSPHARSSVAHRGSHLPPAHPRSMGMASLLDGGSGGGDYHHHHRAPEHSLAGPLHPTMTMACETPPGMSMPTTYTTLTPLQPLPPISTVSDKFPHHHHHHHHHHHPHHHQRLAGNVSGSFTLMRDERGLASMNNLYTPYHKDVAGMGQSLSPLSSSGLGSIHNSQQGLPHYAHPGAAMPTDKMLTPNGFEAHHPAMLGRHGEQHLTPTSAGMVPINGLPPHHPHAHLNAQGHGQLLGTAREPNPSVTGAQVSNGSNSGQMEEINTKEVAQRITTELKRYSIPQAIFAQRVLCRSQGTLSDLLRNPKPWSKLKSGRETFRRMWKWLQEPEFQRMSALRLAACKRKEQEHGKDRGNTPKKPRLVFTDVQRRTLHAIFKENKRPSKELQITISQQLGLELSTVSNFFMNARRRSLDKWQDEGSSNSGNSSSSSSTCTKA
Sequence of Hypoxia-inducible factor 1-alpha (Homo sapiens) (Q16665 whole entry, looked up): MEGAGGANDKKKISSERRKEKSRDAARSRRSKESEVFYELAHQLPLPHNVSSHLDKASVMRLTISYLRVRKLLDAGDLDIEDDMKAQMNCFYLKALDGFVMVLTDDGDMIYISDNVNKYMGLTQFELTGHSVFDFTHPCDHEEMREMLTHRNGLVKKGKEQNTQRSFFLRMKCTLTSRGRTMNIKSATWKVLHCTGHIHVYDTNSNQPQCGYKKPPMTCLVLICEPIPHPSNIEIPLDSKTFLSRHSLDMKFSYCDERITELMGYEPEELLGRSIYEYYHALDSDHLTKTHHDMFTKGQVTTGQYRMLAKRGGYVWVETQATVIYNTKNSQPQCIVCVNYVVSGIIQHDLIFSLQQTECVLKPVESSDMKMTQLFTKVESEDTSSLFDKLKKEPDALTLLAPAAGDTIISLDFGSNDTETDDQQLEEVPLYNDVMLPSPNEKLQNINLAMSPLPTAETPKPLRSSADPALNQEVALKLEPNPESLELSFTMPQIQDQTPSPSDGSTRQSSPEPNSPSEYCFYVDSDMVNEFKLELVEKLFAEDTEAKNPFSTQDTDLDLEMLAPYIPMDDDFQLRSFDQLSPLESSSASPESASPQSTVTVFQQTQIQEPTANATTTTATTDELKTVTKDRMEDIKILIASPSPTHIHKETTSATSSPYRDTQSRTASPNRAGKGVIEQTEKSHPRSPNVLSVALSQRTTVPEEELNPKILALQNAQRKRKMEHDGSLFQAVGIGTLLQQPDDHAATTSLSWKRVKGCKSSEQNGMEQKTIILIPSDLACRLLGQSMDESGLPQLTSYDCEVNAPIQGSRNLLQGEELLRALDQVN
Sequence of Transcription factor E2F1 (Homo sapiens) (Q01094 whole entry, looked up): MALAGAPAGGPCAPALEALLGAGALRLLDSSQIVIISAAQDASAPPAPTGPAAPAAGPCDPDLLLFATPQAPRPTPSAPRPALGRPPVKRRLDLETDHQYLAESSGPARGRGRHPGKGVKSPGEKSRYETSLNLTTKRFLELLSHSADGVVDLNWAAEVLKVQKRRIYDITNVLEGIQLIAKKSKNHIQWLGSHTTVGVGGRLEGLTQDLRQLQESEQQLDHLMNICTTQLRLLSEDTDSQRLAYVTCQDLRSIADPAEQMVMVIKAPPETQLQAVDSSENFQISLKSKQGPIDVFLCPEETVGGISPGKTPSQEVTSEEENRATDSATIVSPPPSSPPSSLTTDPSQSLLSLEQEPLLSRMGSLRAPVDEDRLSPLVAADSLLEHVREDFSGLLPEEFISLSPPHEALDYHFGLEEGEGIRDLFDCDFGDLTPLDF
Sequence of Hepatocyte nuclear factor 3-beta (Homo sapiens) (Q9Y261 whole entry, looked up): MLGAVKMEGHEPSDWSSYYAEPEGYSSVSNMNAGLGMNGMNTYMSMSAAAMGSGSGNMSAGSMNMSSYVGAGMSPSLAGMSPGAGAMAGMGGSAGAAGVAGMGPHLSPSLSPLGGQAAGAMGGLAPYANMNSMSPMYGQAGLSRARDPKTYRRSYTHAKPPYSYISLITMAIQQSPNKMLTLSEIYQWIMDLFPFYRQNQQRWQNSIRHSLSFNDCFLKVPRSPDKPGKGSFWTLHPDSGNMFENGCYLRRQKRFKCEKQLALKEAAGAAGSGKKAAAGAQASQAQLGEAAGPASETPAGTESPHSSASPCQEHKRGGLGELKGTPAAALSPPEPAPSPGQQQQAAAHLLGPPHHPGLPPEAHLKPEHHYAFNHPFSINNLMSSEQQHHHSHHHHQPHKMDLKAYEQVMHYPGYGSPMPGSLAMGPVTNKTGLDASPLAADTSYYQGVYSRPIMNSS
Sequence of Heat shock factor protein 1 (Homo sapiens) (Q00613 whole entry, looked up, the tested form may be a part): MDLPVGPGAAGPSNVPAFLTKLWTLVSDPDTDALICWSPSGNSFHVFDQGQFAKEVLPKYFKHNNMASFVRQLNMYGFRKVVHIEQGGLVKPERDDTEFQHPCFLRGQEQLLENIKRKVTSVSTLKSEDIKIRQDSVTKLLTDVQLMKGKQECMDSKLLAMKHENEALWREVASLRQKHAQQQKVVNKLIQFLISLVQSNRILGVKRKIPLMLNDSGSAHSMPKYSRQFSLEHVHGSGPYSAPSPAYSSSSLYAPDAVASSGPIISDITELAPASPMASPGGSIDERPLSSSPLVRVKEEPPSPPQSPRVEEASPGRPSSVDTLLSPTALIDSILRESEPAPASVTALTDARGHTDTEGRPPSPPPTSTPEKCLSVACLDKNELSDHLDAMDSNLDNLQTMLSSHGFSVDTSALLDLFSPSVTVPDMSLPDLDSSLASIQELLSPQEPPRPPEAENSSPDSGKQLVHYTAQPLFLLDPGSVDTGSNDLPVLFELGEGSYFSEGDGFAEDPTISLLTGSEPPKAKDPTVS
Sequence of Bile acid receptor (Homo sapiens) (Q96RI1 whole entry, looked up, the tested form may be a part): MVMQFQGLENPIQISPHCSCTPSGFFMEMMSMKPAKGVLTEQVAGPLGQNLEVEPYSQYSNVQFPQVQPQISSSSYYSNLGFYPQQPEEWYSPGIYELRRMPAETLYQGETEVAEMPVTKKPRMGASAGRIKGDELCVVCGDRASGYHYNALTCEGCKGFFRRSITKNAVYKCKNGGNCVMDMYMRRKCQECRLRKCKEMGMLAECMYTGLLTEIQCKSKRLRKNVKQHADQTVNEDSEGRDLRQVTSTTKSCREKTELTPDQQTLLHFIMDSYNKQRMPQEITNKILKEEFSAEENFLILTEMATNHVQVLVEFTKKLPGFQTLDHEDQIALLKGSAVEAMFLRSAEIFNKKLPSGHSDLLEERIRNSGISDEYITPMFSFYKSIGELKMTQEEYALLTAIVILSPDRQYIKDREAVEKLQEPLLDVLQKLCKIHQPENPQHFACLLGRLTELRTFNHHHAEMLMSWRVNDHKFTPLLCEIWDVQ

CC1(C)[C@@H]2CC[C@@]1(C)C(=O)C2
not listed: [19] | [20]
inactive: all other assays above

O=C(O)CCCC(=O)O
not listed: [20]
inactive: all other assays above

NC(=O)Nc1ccccc1
not listed: [18] | [19] | [20]
inactive: all other assays above

N=C1C=CC(=C(c2ccc(N)cc2)c2ccc(N)cc2)C=C1
active: [2] 72.5 µM | [5] 100 µM | [7] 25.4 µM | [9] 180 µM | [10] 26.2 µM | [13] 33.4 µM | [18] 42.5 µM | [19] 48.2 µM
not listed: [12] | [16]
inactive: all other assays above
